# Sampled rows, rich in hits. Any-hit rate of the full collection: about 11%.
# JMJD2A Tudor: JMJD2A Tudor domain (human) inhibition; AlphaScreen JMJD2A-Tudor / H3K4me3 peptide binding; 390,000 compounds, 4.4% hits; Potency, µM (titrated, usually from 114 µM), for inactives: at the highest dose activity change, negative = inhibition, most hits filed as inhibitors; O75164; note: % is set by controls: 0 for no effect and ±100 for the full control effect; nearly all actives have a fitted effect of over 50% in size
# BAZ2B block: BAZ2B (human) inhibition. AID 504333. Q9UIF8. AlphaScreen BAZ2B-H3K14Ac peptide displacement. Potency, µM (titrated, usually from 114 µM), for inactives: at the top dose activity change, negative = inhibition, usual class: inhibitors. 360,000 compounds, 4.4% hits; note: % is set by controls: 0 for no effect and ±100 for the full control effect; nearly all actives have a fitted effect of over 60% in size
#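 Protein-peptide AlphaScreen: BAZ2B 50 nM, b-H3K14Ac 50 nM, 1x PBS pH 7.4 + 0.01% Tween-20. Preincubation 30 min RT; cpd 30 min RT (top 110 uM); beads 20 min RT, light-protected.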
# HP1b chromo inh: HP1-beta chromodomain-methylated histone interaction inhibition; Potency, µM (doses to about 114 µM), without a hit: top-dose activity change, negative = inhibition, most hits filed as inhibitors; 390,000 compounds, 0.56% hits; P83916; AlphaScreen HP1-beta / biotin-H3K9me3 peptide binding; note: nearly all actives have a fitted effect of over 70% in size
# Target sequence (P83916 whole entry, looked up): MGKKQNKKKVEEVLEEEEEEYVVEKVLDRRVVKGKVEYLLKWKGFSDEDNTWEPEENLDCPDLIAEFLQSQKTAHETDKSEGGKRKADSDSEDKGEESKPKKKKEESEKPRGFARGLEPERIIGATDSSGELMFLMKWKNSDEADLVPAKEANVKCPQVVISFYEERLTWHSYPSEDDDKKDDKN
#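 AlphaScreen: HP1-beta (50 nM) preformed 30 min with biotin-H3(1-18)K9me3 peptide (50 nM) in PBS pH 7.4, 0.01% Tween-20. Compound added for 30 min at RT, then streptavidin donor/nickel chelate acceptor beads (10 ug/mL) for 30 min.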
# G9a block: G9a (human) methyltransferase inhibition | G9a H3K9 monomethylation, AlphaScreen, 2 h | Potency, µM (titrated, usually from 102 µM), for inactives: top-dose activity, negative = inhibition, actives largely listed as inhibitors | 350,000 compounds, 8.8% hits; note: % is set by controls: 0 for no effect and ±100 for the full control effect; nearly all actives have a fitted effect of over 75% in size
# Target sequence (Q96KQ7 913-1193 limits assumed): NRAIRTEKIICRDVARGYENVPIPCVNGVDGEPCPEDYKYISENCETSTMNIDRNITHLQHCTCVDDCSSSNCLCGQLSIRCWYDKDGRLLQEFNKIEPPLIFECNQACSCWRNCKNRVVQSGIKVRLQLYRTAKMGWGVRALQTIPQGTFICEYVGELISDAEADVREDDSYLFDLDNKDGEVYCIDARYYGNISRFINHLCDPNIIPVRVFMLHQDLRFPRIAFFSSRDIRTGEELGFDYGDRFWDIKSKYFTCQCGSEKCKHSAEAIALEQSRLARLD
#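 Methyltransferase reactions run at room temperature for 2 h (20 nM enzyme, 500 nM biotin-H3K9 peptide, 20 uM SAM) after a 15 min compound preincubation; product detected by AlphaScreen beads and anti-H3K9me1 antibody.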
# L3MBTL1 block: L3MBTL1 (human) inhibition; Q9Y468; AlphaScreen L3MBTL1–H3K9me1 peptide binding; Potency, µM (titrated, usually from 57.1 µM), for the others: at the highest dose activity, negative = inhibition, actives largely listed as inhibitors; 230,000 compounds, 0.66% hits; AID 485360; note: % is set by controls: 0 for no effect and ±100 for the full control effect; nearly all actives have a fitted effect of over 60% in size
#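 AlphaScreen assay: L3MBTL1 (50 nM final) was preincubated 30 min at room temperature with biotinylated H3(1-15)K9me1 peptide (75 nM final), then 30 min with library compounds; streptavidin donor and nickel chelate acceptor beads (10 ug/mL final) added, 30 min dark.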
# * hit, by the source's call; ? = inconclusive; / = no result shown; [ ] = dose if it differs, or a comment. Calls come from the whole dose curve; as a rule, active = well fitted inhibition curve with a large enough effect; inconclusive = small, poorly fitted or top-dose-only effect; inactive = no such curve, though single readings can be large or run the other way. Potency is the fitted concentration of half-maximal effect.
SMILES,JMJD2A Tudor,BAZ2B block,HP1b chromo inh,G9a block,L3MBTL1 block
COc1ccc(-n2c(CCC(=O)O)ccc2-c2ccc(F)cc2)c(OC)c1,?,-27%,5%,40µM*,/
O=C(CCN1C(=O)/C(=C\C=C\c2ccccc2)SC1=S)Nc1cccc(C(=O)O)c1,50µM*,20µM*,?,/,/
O=C(C1COc2ccccc2O1)N1CCN(c2nc3ccc(F)cc3s2)CC1 (stereo not given),-12%,-16%,-6%,11%[59 µM],/
Cc1nn(-c2ccccc2)c(Cl)c1/C=N/NC(N)=O,-9%,-20%,9%,-5%,/
COc1ccc(NC(=O)c2cc(-c3ccccc3)nc3c2cnn3C(C)C)cc1,79µM*,-3%,?,22%[2.33 µM],6%
COc1ccc(-c2noc(CCC(=O)NCc3ccc(OC)cc3OC)n2)cc1,-8%,-2%,23%,-30%[59 µM],/
N#C/C(=C/c1ccc(O)c(O)c1)C(=O)NCc1ccc(Cl)cc1,13µM*,35µM*,28µM*,11µM*,/
CCc1ccc(OCC(=O)c2c(O)c3ccccc3oc2=O)cc1,-11%,?,27%,45µM*,8%
CCOc1ccccc1-c1nnc2n1N=C(c1ccc(OC)c(OC)c1)CS2,-30%,/,/,/,/
O=C(O)Cn1c(SCc2ccccc2)nc2ccccc21,-9%,-5%,36%,-36%,/
Cc1ccc(OCCOCCNC(C)(C)C)c([N+](=O)[O-])c1,8.9µM*,79µM*,-10%,14µM*,6%
O=C(CSc1ncn[nH]1)N1CCCCC1,4%,-10%,32%,/,/
O=S1(=O)N=C2CCCCCN2C(c2ccc(F)cc2)N1 (stereo not given),-14%,-14%,26%,3%,-3%
CCOc1ccccc1CNC(=O)c1cc2n(n1)CCCN(Cc1ccc(C)cc1)C2=O,-25%,-11%,13%,15%[59 µM],/
COc1ccc(N2CCN(C(=O)Cc3ccc(C)cc3)CC2)cc1,-30%,-33%,4%,71µM*,-10%
CCc1nc2oc(C(=O)c3ccccc3)c(N)c2c2c1COC(C)(C)C2,2%,/,43%,?,4%
COc1ccc(C(=O)NC(=O)COC(=O)c2ccc3ncsc3c2)cc1,/,56µM*,/,-22%[59 µM],?
CCOCCCNC(=O)c1cc2c(s1)-c1ccccc1SC2,-3%,3%,15%,10µM*,/
COc1ccc(C)cc1NC(=O)c1cc2c(=O)n(Cc3cccnc3)ccc2nc1C,-15%,-16%,48%,-2%[59 µM],/
CCOC(=O)C1=C(c2ccccc2)N=c2s/c(=C\c3ccco3)c(=O)n2C1c1cccs1 (stereo not given),25µM*,11µM*,-35%,?,22%
CCC(O)c1nc2ccccc2n1Cc1cc(C)ccc1C (stereo not given),-19%,-18%,44%,4%[59 µM],/
CN(CC(=O)NCc1ccccc1F)S(=O)(=O)c1ccc(Cl)cc1,-1%,8%,46%,12%,/
CC(=NNC(=S)N1CCN(c2ccccn2)CC1)c1nccs1,13µM*,/,?,/,/
CCC(=O)c1ccc(OCC(=O)N2CCCC2)c(OC)c1,15%,50µM*,34%,/,?
Cc1ccc(NC(=O)CSc2nc(NS(=O)(=O)c3ccccc3)cc(=O)[nH]2)cc1,50µM*,?,-18%,?,/
SMILES,JMJD2A Tudor,BAZ2B block,HP1b chromo inh,G9a block,L3MBTL1 block
CN(C)CCN(C(=O)c1ccco1)c1nc2cc3c(cc2s1)OCCO3,-10%,-24%,25%,/,/
CCOC(=O)COc1ccc(C2C(C(=O)OC)=C(C)NC3=C2C(=O)c2ccccc23)cc1Cl (stereo not given),18µM*,-32%,?,1%[59 µM],/
Cc1ccc(Nc2ccc(S(=O)(=O)N3CCOCC3)cc2[N+](=O)[O-])cc1C,?,11µM*,?,?,?
Cc1ccc(C)c(-n2c3nc(=O)n(C)c(=O)c-3cc3ccccc32)c1,-15%,-35%,36%,79µM*,-21%
S=C(Nc1ccc(Br)cc1)N1CCn2cccc2C1c1cccnc1 (stereo not given),?,?,-23%,?,?
COC(=O)C1=C(NC(=O)c2ccccc2C)CCS1,79µM*,-4%,2%,-34%,2%
O=C(O)c1ccc(/C=N\Nc2ccc(S(=O)(=O)N3CCOCC3)cc2[N+](=O)[O-])cc1,?,?,-1%,50µM*,-1%
Cc1ccc(NC(=O)Cn2c(=O)n(CCC(=O)N3CCc4ccccc4C3)c(=O)c3ccccc32)c(C)c1,-17%,8%,70%,-3%[59 µM],/
CCOC(=O)NC1(NCC(C)C)Oc2ccccc2O1,?,0%,-14%,0.89µM*,/
Cc1nn(-c2ccccc2)c2c1cc1c(=O)n(C)c(=O)nc-1n2-c1ccccc1F,-1%,6%,46%,32µM*,15%
COc1ccccc1C1=Nn2c(nnc2-c2ccccc2O)SC1,-12%,/,/,/,/
CCOc1ccc(/C=C2\SC(=O)N(c3ccc(O)cc3)C2=O)cc1OC,-9%,-12%,37%,17%,/
CN(C)c1ccc(N=C/C=C2\N(C)c3ccccc3C2(C)C)cc1,-8%[11.4 µM],35µM*,50µM*,40µM*,?
O=C1CS(=O)(=O)C2(C(=O)Nc3ccccc32)N1c1cccc(Cl)c1 (stereo not given),-1%,1%[57.1 µM],21%,22µM*,/
CCC1(c2ccccc2)NC(=S)N(c2cccc(C)c2C)N1 (stereo not given),-2%,-24%,34%,32µM*,6%
Cc1ccc(CNC(=O)Cn2c3ncccc3c(=O)n2-c2ccc(C)cc2)cc1,3%,-5%,20%,0%[59 µM],/
Cn1c(=O)n(CCc2ccccc2)c(=O)c2c1nc1n2CCN1c1ccc(Cl)cc1,3%,2%,34%,-5%[59 µM],/
C/C(CCC(C)C)=N\NC(=S)Nc1cc(S(=O)(=O)N2CCOCC2)ccc1N1CCOCC1,-36%,-32%,-22%,25µM*,-1%
Cc1ccc(-n2ncc(C(=O)N3CCc4ccccc4C3)c2NC(=O)c2ccco2)cc1C,-17%,-11%,15%,25µM*,-19%
Cc1c(NC(=O)C(C)OC(=O)COc2ccc(C#N)cc2)c(=O)n(-c2ccccc2)n1C (stereo not given),1%,-3%,19%,-21%[0.501 µM],16%
COC(=O)c1cc(NC(=O)c2ccc([N+](=O)[O-])cc2)c(=O)oc1C,-13%,-19%,55%,?,3%
CC(=O)NC1C(=O)SC1(C)C (stereo not given),/,-10%,/,28µM*,4%
COc1ccc(C2CC(c3ccc(OC)cc3OC(C)=O)=NN2C(=O)c2ccccc2)cc1 (stereo not given),-28%,-32%,-17%,-10%,/
